# PI5P4Ka inh: qHTS for Inhibitors of phosphatidylinositol 5-phosphate 4-kinase (PI5P4K); Phosphatidylinositol 5-phosphate 4-kinase type-2 alpha (Homo sapiens), P48426; max response, %; hit rate 1.2% among 330,000; PI5P4Kalpha enzyme, ADP-Glo luminescence, 60 min; stronger effect = lower value; active = max response of -50% or lower; inconclusive = between -30% and -50%; inactive = -30% or higher; also: value at the top dose of about 77 µM; % is scaled to controls: 0 for no effect and ±100 for the full control effect
# Target sequence (P48426 whole entry, looked up): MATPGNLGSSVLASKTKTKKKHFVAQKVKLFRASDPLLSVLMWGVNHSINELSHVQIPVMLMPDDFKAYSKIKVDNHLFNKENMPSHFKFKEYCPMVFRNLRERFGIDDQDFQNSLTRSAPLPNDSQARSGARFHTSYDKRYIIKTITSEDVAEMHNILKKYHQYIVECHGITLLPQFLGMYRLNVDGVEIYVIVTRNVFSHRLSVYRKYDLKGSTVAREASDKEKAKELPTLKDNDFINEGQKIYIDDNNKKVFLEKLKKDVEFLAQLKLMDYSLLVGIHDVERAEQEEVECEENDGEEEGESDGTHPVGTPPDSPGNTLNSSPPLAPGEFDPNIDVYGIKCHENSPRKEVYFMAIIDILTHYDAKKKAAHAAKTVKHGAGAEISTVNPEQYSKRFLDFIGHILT
#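 ADP-Glo luminescence end-point read after a 60 min room-temperature kinase reaction of PI5P4Kalpha plus substrate, initiated with ATP at 5 microM final. Buffer: 0.038 M HEPES pH 7.4, EGTA, 0.1% CHAPS, 5% DMSO.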
# Rango release inh: qHTS Assay for Inhibitors of RanGTP induced Rango (Ran-regulated importin-beta cargo) - Importin beta complex dissociation; Snurportin-1 (Homo sapiens) + GTP-binding nuclear protein Ran (Homo sapiens) + Importin …; Biochemical FRET Rango-importin beta, RanGTP-induced dissociation; Potency, µM (titrated, usually from 46.1 µM), without a hit: top-dose activity change, negative = inhibition; hit rate 0.071% among 340,000; calls by dose curve; also: potency is read from the fitted curve at half-maximal effect; % of control where 0% means no effect; nearly all actives have a fitted effect of over 45% in size
#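 Compounds sat 5 min at room temperature with 0.1 uM Rango biosensor plus 0.25 uM importin beta, then FRET pre-read. RanGTP-RCC1 (0.6 uM Ran, 2mM GTP, 0.2 uM RCC1) added for 45 min, and the CFP/YFP post-read measured blocked complex dissociation.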
# PLK1 PBD block: qHTS for Inhibitors of PLK1-PDB (polo-like kinase 1 - polo-box domain): Primary Screen | Serine/threonine-protein kinase PLK1 (Homo sapiens), P53350 | Plk1 PBD binding of FITC phosphopeptide, fluorescence polarization | Potency, µM, for inactives: max response, negative = inhibition, actives largely listed as inhibitors | hit rate 2.8% among 360,000 | AID 720504, 2013; also: potency is read from the fitted curve at half-maximal effect; series mostly up to about 57 µM; % is scaled to controls: 0 for no effect and ±100 for the full control effect; nearly all actives have a fitted effect of over 65% in size
# KAT2A inh: qHTS Assay for Inhibitors of GCN5L2 | Histone acetyltransferase KAT2A (Homo sapiens), Q92830 | GCN5L2 HAT assay, ThioGlo1 CoA-SH fluorescence | Potency, µM (highest dose often 58.9 µM), inactives show at the highest dose activity change, negative = inhibition, usual class: inhibitors | hit rate 0.21% among 390,000; also: potency is read from the fitted curve at half-maximal effect; % is scaled to controls: 0 for no effect and ±100 for the full control effect
#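 Preincubate 20nM GCN5L2 with compound 15 min, RT → add 50uM ThioGlo1 + 75uM H3(1-25) + 70uM acetyl-CoA → read fluorescence 0 and 20 min. Primary qHTS; fluorescent artifacts likely.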
# VDR inh: Inhibitors of the vitamin D receptor (VDR): qHTS | Vitamin D3 receptor (Homo sapiens), P11473 | VDR-SRC2-3 peptide fluorescence polarization, 2 h | Potency, µM, for inactives: max response, negative = inhibition, actives largely listed as inhibitors | hit rate 0.93% among 400,000 | AID 504847, 2011; also: potency is read from the fitted curve at half-maximal effect; % is scaled to controls: 0 for no effect and ±100 for the full control effect
#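 Measured by FP: displacement of SRC2-3 coactivator peptide from VDR by library compounds, following a two-hour ambient incubation.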
# Rango complex inh: qHTS Assay for Inhibitors of Rango (Ran-regulated importin-beta cargo) - Importin beta complex formation; Importin subunit beta-1 (Homo sapiens), Q14974; Rango CFP/YFP FRET sensor + importin beta, 45 min; Potency, µM (highest dose often 92.2 µM), inactives show at the highest dose inhibition of complex formation; hit rate 0.031% among 340,000; calls by dose curve;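 also: potency is read from the fitted curve at half-maximal effect; 0% = DMSO wells and 100% = buffer wells lacking importin beta; nearly all actives have a fitted effect of over 15% in size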
#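 Inhibition scored from the CFP 486 nm/YFP 530 nm FRET ratio 45 min after adding 0.125 microM importin beta to 50 nM Rango biosensor preincubated 5 min with compound (room temperature, PBS with DTT, Tween-20, BSA). No-importin wells as positive control.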
# Numbers without * were called inactive; ? = inconclusive; · = no result given. Most compounds without a hit are left out; they make up all but 3.6% or so of the library. Unless noted, calls follow the shape of the dose curve; as a rule, active = well fitted curve in the direction sought with a large enough effect; inconclusive = small, poorly fitted or top-dose-only effect, or another doubt; inactive = no such curve, though single readings can be large; an effect the other way counts as inactive or inconclusive.
SMILES,PI5P4Ka inh,Rango release inh,PLK1 PBD block,KAT2A inh,VDR inh,Rango complex inh
CCSc1nnc(NC(=O)C2Cc3ccccc3CN2C(=O)c2ccco2)s1 (stereo unspecified),-52*,-23%,?,-2%,-13%,-3%
COC(=O)c1ccc(-c2ccc(C(c3c(C)[nH][nH]c3=O)c3c(C)[nH][nH]c3=O)o2)cc1,?,2%,12µM*,-21%,35µM*,1%
COc1ccc(N=C2NC(=O)CS2)c([N+](=O)[O-])c1,-1,-26%,27µM*,20%,-2%,-1%
COc1cc(/C=C2\C(=N)N3N=C(S(C)(=O)=O)SC3=NC2=O)ccc1OS(=O)(=O)c1ccc(C)cc1,-80*,-1%,24µM*,-24%,?,?
COc1cc(/C=C/C(=O)c2ccc(Cl)s2)cc(OC)c1O,·,?,-10%,-5%,56µM*,?
CCCCCCCC/C=C\CCCCCCCCN,·,·,·,0%,6%,·
COc1ccc(C(=O)n2cnc3ccccc32)cc1,2,2%,-3%,0%,-28%,-5%
CC(C)(C)OC(=O)N/N=C\c1ccc(OC(=O)c2ccco2)cc1,-30,17%,24µM*,-8%,-3%,-1%
CCOC(=O)C1=C(C)N[C@@]2(O)c3ccccc3C(=O)[C@@]12O,-1,-4%,-1%,1%,-17%,7%
COc1ccc2c(c1)C(c1ccc([N+](=O)[O-])cc1)=NNC(c1ccco1)=N2,·,-5%,1%,-8%,-24%,-1%
CN(Cc1ccco1)c1nc(-c2ccoc2)nc2ccccc12,·,·,·,-30%,45µM*,·
Clc1ccc(N2O[C@H]3C=C[C@@H]2C3)nc1,?,·,30µM*,·,·,·
CCCn1c(SCC(=O)N2CCCC(C)C2)nnc1-c1cccnc1 (stereo unspecified),-6,-11%,30µM*,?,-13%,-1%
CCc1c(C)sc(NC(=O)c2cc(-c3ccco3)on2)c1C#N,·,-16%,27µM*,-4%,?,-1%
Nc1nc(=S)c2n[nH]nc2[nH]1,·,·,·,·,-11%,·
Cn1c(-c2ccccc2)nc2cnccc21,-20,-24%,24µM*,-2%,?,-4%
COc1ccc(NC(=O)CC2C(=O)N(c3ccc(C)cc3)C(=O)N2CCc2ccccc2)cc1 (stereo unspecified),·,·,·,-7%,-4%,·
CCc1ccc(CNC(=O)C2CCN(S(=O)(=O)N3CCCC3)CC2)cc1,2,-10%,-9%,-4%,-2%,2%
CC(=O)C1=C(C)OC2(O)c3ccccc3C(=O)C12O (stereo unspecified),-3,-8%,-12%,-3%,1.6µM*,1%
O=S(=O)(NCCc1cn(S(=O)(=O)c2ccccc2)c2ccccc12)c1ccccc1,·,·,·,·,1%,·
COc1ccccc1NC(=O)c1cc2cc(Br)ccc2oc1=N,8,-4%,-8%,-2%,89µM*,1%
O=S(=O)(c1ccc(Br)cc1)c1nc(-c2ccco2)oc1SCc1ccccc1Cl,·,·,·,-10%,13%,·
CC1CCN(C(c2ccc(F)cc2)c2sc3nc(-c4ccco4)nn3c2O)CC1 (stereo unspecified),·,·,·,-14%,2%,·
C/C(N)=C(/C#N)C(=O)CN1C(=O)NC(Cc2c[nH]c3ccccc23)C1=O (stereo unspecified),-66*,-13%,-3%,3%,-16%,-1%
CC[C@H](C)[C@H](NC(=O)[C@H](CC(C)C)NC(=O)[C@H](CO)NC(=O)[C@H](CCC(=O)O)NC(=O)[C@H](CC(C)C)NC(=O)[C@H](Cc1ccc(O)cc1)NC(=O)[C@H](CCCCN)NC(=O)[C@H](CCCCN)NC(=O)[C@H](C)NC(=O)[C@H](CO)NC(=O)[C@H](CC(C)C)NC(=O)[C@H](CCC(N)=O)NC(=O)CNC(=O)[C@H](CC(C)C)NC(=O)[C@H](CC(C)C)NC(=O)[C@H](CCCNC(=N)N)NC(=O)[C@H](CO)NC(=O)[C@H](Cc1ccccc1)NC(=O)[C@H](CC(=O)O)NC(=O)[C@H](CO)NC(=O)[C@@H](NC(=O)[C@H](Cc1ccccc1)NC(=O)[C@@H](NC(=O)CNC(=O)[C@H](CC(=O)O)NC(=O)[C@H](C)NC(=O)[C@@H](N)Cc1cnc[nH]1)C(C)C)[C@@H](C)O)C(N)=O,·,·,·,-1%,0%,·
SMILES,PI5P4Ka inh,Rango release inh,PLK1 PBD block,KAT2A inh,VDR inh,Rango complex inh
O=C(Cn1c(=O)oc2cc(S(=O)(=O)NC3CCCC3)ccc21)Nc1ccc(F)c(F)c1,·,·,·,-2%,1%,·
CSc1ncc(CN2CCN(C3CCN(C(C)C)CC3)C(CCO)C2)cn1 (stereo unspecified),2,4%,-5%,-24%,5%,-4%
CC(=O)N1CCc2c(sc(NC(=O)C3COc4ccccc4O3)c2C(N)=O)C1 (stereo unspecified),-22,?,19µM*,-33%,?,?
CC(=O)c1cccc(NC(=O)N2CCCC2C(=O)Nc2ccc3c(c2)OCO3)c1 (stereo unspecified),2,19%,30µM*,14%,-5%,1%
COc1cc(O)c(C(=O)/C=C/c2ccccc2)c(OC)c1,24,0%,-9%,-10%,14µM*,-1%
COc1ccc(-c2nc(CCNC(=O)c3c(F)cccc3Cl)cs2)cc1,·,·,·,-5%,-2%,·
O=C(COc1ccccc1F)NNC(=O)c1cccc(-n2cccc2)c1,5,1%,-3%,-4%,4%,-2%
COC(=O)c1ccc(-c2ccc(/C=N/NC(=O)Cc3nnc(N)s3)o2)cc1,-56*,-7%,-14%,-19%,-7%,?
C=CCNc1nnc(SC2CC(=O)N(c3ccc(OC)cc3)C2=O)s1 (stereo unspecified),·,-6%,27µM*,-11%,-19%,0%
Cc1ccc(N)cc1O,1,23µM*,-16%,-6%,0%,?
COc1cc(-c2cc(-c3ccc(O)cc3)nc(N)c2C#N)ccc1O,-51*,?,-8%,7%,13%,?
N#CC(c1nc2ccccc2nc1N1CCCC1)S(=O)(=O)c1ccccc1 (stereo unspecified),?,?,-24%,-2%,5%,?
COc1cccc(CSc2nc3n(n2)C(CC(C)C)C(C(=O)Nc2ccccc2OC)=C(C)N3)c1 (stereo unspecified),·,·,·,-5%,10%,·
CC1=C(c2ccc(C)cc2)S(=O)(=O)N(Cc2ccc(C(=O)NCc3cccc(C)c3)cc2)C1=O,·,·,·,-9%,8%,·
O=C(NNC(=O)c1cccc(Br)c1)Nc1ccc(Cl)cc1,-26,2%,21µM*,1%,?,5%
CC1CCN(S(=O)(=O)c2ccc3c(c2)N(C)C(=O)CC(=O)N3C)CC1,-4,-14%,13µM*,-6%,4%,-2%
Cc1ccc(NC(=O)CN2C(=O)S/C(=C\c3cccn3-c3cccc(C(=O)O)c3)C2=O)cc1C,?,?,?,-1%,-4%,?
